Screens as filed in PubChem.
M1 antag: antagonists of human M1 muscarinic receptor. P11229. CHO-K1 hM1, Fluo-8 calcium fluorescence, ACh EC80 antagonist. inhibition, % at 3 µM. 1.3% of 360,000 active;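 active = percent inhibition above its own plate's cutoff, namely the mean of that plate's compound wells plus 3 SD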;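 note: peak over basal fluorescence ratio during 140 s after agonist addition; 0% = ACh EC80 plus DMSO and 100% = DMSO alone without agonist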
Target sequence (P11229 whole entry, looked up): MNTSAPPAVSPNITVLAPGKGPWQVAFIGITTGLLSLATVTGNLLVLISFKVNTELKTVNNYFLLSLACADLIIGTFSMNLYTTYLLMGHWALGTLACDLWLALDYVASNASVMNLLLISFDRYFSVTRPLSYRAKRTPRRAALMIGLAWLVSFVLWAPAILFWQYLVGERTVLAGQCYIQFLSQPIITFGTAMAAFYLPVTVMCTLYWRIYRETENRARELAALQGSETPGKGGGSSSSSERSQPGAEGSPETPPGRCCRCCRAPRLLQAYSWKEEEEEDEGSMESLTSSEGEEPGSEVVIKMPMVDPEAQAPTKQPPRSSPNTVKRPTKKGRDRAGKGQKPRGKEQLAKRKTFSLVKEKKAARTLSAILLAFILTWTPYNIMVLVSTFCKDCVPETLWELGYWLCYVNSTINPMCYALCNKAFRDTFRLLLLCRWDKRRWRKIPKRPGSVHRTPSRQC
M1 ag: agonists of human M1 muscarinic receptor. CHO-K1 hM1, Fluo-8 calcium fluorescence, agonist mode; 0% DMSO, 100% acetylcholine EC100. P11229. activation, % at 3 µM. 0.33% of 360,000 active;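 active = activation above the run's mean compound activation plus 3 SD, cut at about 16% in these data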;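 note: peak over basal fluorescence ratio within a 140 s kinetic read after compound addition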
CHO-K1 Ca antag: nonselective inhibitor or artifact in parental CHO-K1 cells. 0.6% of 360,000 active. ATP-induced calcium, Fluo-8 fluorescence. inhibition, % at 3 µM;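 active = inhibition above a per-plate cutoff, the plate's mean sample inhibition plus 3 SD, cut at about 24% in these data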;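 note: 0% = DMSO plus EC80 ATP and 100% = DMSO alone without ATP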
CHO-K1 Ca PAM: M1 PAM counterscreen hit in parental CHO-K1 cells. 0.02% of 360,000 active. activation, % at 3 µM. ATP EC20, Fluo-8 calcium fluorescence; 0% at ATP EC20, 100% at ATP max. AID 602247;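 active = activation above the run cutoff, the mean activation of all test compounds plus 3 SD, cut at about 40% in these data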;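 note: peak over basal fluorescence ratio in a 140 s read after ATP addition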
M1 ag parental: nonselective activator or artifact in parental CHO-K1 cells; activation, % at 3 µM; Fluo-8 calcium fluorescence; scaled to maximal ATP response, vehicle zero; 0.48% of 360,000 active; AID 602248; in the data active = activation above about 15%;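 note: untransfected CHO-K1 host cells lacking M1 receptor as counterscreen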
CHRM1 PAM: human CHRM1 positive allosteric modulation; activation, % at 3 µM; CHO-K1 hM1, Fluo-8 calcium fluorescence, ACh EC20; 0% = ACh EC20, 100% = maximal ACh; 0.088% of 360,000 active; P11229; AID 588819; in the data active = activation above about 19%, passing the limit was not always enough
Active calls of the source: *; . = no result given. In the library only some 2.3% were active in any assay of this set; here they are far more common.

SMILES	M1 antag	M1 ag	CHO-K1 Ca antag	CHO-K1 Ca PAM	M1 ag parental	CHRM1 PAM
CCC1C(c2ccccc2)=CCC(C(=O)O)C1C (stereo not drawn)	-17.1	0.8	-14.7	7.2	0.4	14.6
O=C(CCN1CCN(Cc2ccccc2)CC1)Nc1ccc(OCc2ccccc2)cc1	24.4*	1.1	23.3	2.6	7.2	-16.2
O=C(Nc1ccccc1)c1cc(C2CCCN(C(=O)c3cccs3)C2)on1 (stereo not drawn)	-8.3	-7.7	24.4*	-9.3	0.2	1.2
COc1cc(/C=N/N2CCCCC2)cc([N+](=O)[O-])c1O	0.3	24.7*	-12.0	-0.5	0.3	9.0
CC(Oc1ccc(C#N)cc1)C(=O)Nc1ccc(-n2cnnn2)cc1 (stereo not drawn)	22.8	17.0*	2.0	-30.2	6.5	-11.5
COc1ccc(Nc2sc(C(=O)c3ccc(Cl)cc3)c(N)c2C(=O)Nc2ccccc2OC)cc1	44.0*	38.6*	31.5*	13.4	19.6*	-5.4
CCN(C[C@H]1N[C@@](C)(C(=O)OC)[C@H]2C(=O)N(Cc3ccccc3)C(=O)[C@@H]12)C(=O)Nc1ccc(F)cc1	-3.0	-3.4	-5.6	-9.8	0.2	7.4
CCSc1nsc(NC(=O)Nc2cccc(OC)c2)n1	26.9*	3.8	12.9	5.2	17.0*	-13.9
Cc1ccc(S(=O)(=O)CCC(=O)OCC(=O)N(C)CC(=O)Nc2ccc(F)cc2)cc1	20.0*	-3.2	-1.1	-3.5	0.2	-11.3
S=C(NCc1ccncc1)Nc1ccc(Cl)c(Cl)c1	11.9	5.9	7.2	3.8	12.3	-6.1
Cc1cccc(NC(=O)COC(=O)c2cccc3c2C(=O)c2ccccc2C3=O)c1C	29.0*	-7.3	-3.9	17.2	4.0	-16.7
CC1C(=O)N2CCCc3cc(NC(=O)C(=O)NCCN4CCOCC4)cc1c32 (stereo not drawn)	36.6*	-1.2	20.4	-30.3	-0.2	-13.8
OC(COC(c1ccccc1)c1ccccc1)CN1CCc2ccccc2C1 (stereo not drawn)	12.2	-7.5	-1.1	11.8	3.6	-25.4
CC(=O)c1c(N2CCN(C)CC2)nc(=S)n(Cc2ccccc2)c1C	-11.3	-10.1	-5.8	19.0	0.8	0.1
FC(F)(F)c1cnc2c(c1)[nH]c(=S)n2-c1ccc(Cl)cc1	20.4	-0.4	1.6	5.5	15.8*	-19.9
COc1ccc(/C=N/NC(=O)c2nnn(-c3nonc3N)c2-c2cccs2)cc1OC	0.2	0.4	1.6	-1.6	5.8	-1.3
Nc1nc(N)c2cc([N+](=O)[O-])ccc2n1	-12.4	1.2	-20.6	21.8	1.0	5.3
O=C(COC(=O)CCC(=O)c1cccs1)Nc1ccccc1C(F)(F)F	-4.8	-2.5	-16.5	5.8	0.8	9.0
Cc1[nH]nc2c1C(=O)CC(C)(C)C2	-32.8	4.2	1.2	13.6	0.2	21.0*
Cc1cccc(N2CCN(c3ccc4cc(S(=O)(=O)N5CCCCC5)ccc4n3)CC2)c1C	-11.2	-1.9	-14.2	15.5	1.6	7.0
CC(C(=O)c1ccc(-c2ccccc2)cc1)[n+]1cccc(NC(=O)c2ccccc2)c1 (stereo not drawn)	49.6*	-8.8	-16.2	22.1	0.6	-25.0
NS(=O)(=O)c1cccc(Nc2nc3ccccc3nc2NS(=O)(=O)c2ccc(Cl)cc2)c1	-3.8	-3.5	-1.4	8.8	-0.1	-0.9
CCN(CC)c1ccc(C(=C2C=CC(=[N+](CC)CC)C=C2)c2ccc(N(CC)CC)cc2)cc1	45.8*	2.1	22.6	11.2	9.1	-7.0
COc1ccc(C(C(=O)OCCN(C)C)c2ccccc2)cc1 (stereo not drawn)	78.3*	-5.9	-8.8	15.7	1.1	-19.8
COc1cc(C)ccc1S(=O)(=O)NC(=O)C1(C)CCN1C(=O)c1ccc(C2CCCCC2)cc1 (stereo not drawn)	-22.9	-5.2	26.8*	-14.4	-0.4	13.1
SMILES	M1 antag	M1 ag	CHO-K1 Ca antag	CHO-K1 Ca PAM	M1 ag parental	CHRM1 PAM
O=C1CCC/C(=N/NC(=O)c2ccc(CN3c4cccc5cccc(c45)S3(=O)=O)cc2)C1	-7.2	18.8*	3.0	6.6	0.7	5.0
C/C(=N\NC(N)=S)c1ccc(-n2ccnc2)cc1	-0.4	-1.7	-9.5	7.1	1.2	28.8*
COC(=O)CCCn1cc(CN2CC(N3CCCCC3)CS2(=O)=O)nn1 (stereo not drawn)	.	.	-10.6	20.5	1.8	.
Cc1nc2ccccc2cc1OCc1ccc(Cl)cc1	21.6*	-2.4	14.6	8.3	5.5	-12.2
O=[N+]([O-])c1ccc(N/N=C2\CC3CC=CC23)c([N+](=O)[O-])c1 (stereo not drawn)	13.9	-3.8	12.0	1.9	8.9	-5.4
CCN(C(=O)COC(=O)CCS(=O)(=O)c1ccc(C)cc1)C1CCS(=O)(=O)C1 (stereo not drawn)	-14.8	-1.9	-4.6	6.9	0.9	8.4
COc1ccc(N2CCN(C(=O)c3ccc(C)c(Cl)c3)CC2)cc1	4.2	-3.8	29.5*	-2.6	-0.1	6.5
O=C1CNC(=O)/C1=C\N1CCN(C(c2ccccc2)c2ccccc2)CC1	42.7*	-5.5	-11.8	24.9	0.9	-26.3
O=C(Nc1ccccn1)c1cccs1	-31.9	-0.1	-17.0	19.9	0.0	7.5
O=C(Nc1cc(F)c(Br)cc1F)c1ccc(Cl)cc1	39.1*	-3.0	1.9	0.4	6.7	-17.6
COc1cc(N2C(=O)c3ccccc3C2=O)c(Cl)cc1C(=O)OCC(=O)NCc1ccco1	-28.7	-4.9	28.2*	-8.9	0.2	-6.1
O=c1c2ccccc2sn1-c1ccccc1	5.8	6.7	23.6	-17.6	0.0	8.2
COc1cc(O)c(C(CC(=O)N2CCOCC2)c2ccc3c(c2)OCO3)c(OC)c1 (stereo not drawn)	36.1*	-0.7	2.4	-20.3	-0.7	-19.9
Cc1ccc(S(=O)(=O)CCC(=O)OCC(=O)NC(C)c2ccccc2)cc1 (stereo not drawn)	26.6	-6.2	-11.8	8.1	0.0	-5.4
CC(OC(=O)c1cccnc1Cl)C(=O)Nc1ccc2c(c1)OCO2 (stereo not drawn)	2.5	-3.1	-8.8	7.3	0.3	0.0
O=C(CSc1ncnc2c1cnn2-c1cccc(Cl)c1)NCC1CCCO1 (stereo not drawn)	-10.6	1.6	9.3	1.8	0.3	-1.0
CCOC(=O)C1=CCC(c2ccccc2)N(S(=O)(=O)c2ccccc2C)C1 (stereo not drawn)	3.1	-7.3	7.4	4.0	0.8	-3.2
Cc1ccc(OCC(=O)Nc2ccc3c(c2)nc(CCN2CCN(c4ccccn4)CC2)n3C)cc1	62.2*	-1.3	2.4	7.5	6.7	-28.5
